Screening results as filed in PubChem.
IDE cell activ: human IDE activators in live cells, primary screen, fluorescence polarization, HEK cells, FAbeta-B substrate; Insulin-degrading enzyme (Homo sapiens), P14735; FAbeta-B cleavage; 0% vehicle, 100% cell-free pure enzyme wells; activation, % at 5.96 µM; actives 0.073% (n = 340,000); AID 493087, 2011;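 active means activation above the mean of all tested compounds plus 3 SD, set per screening campaign, cut at about 17% in these data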
IDE cell inh: human IDE inhibitors in live cells, primary screen, fluorescence polarization, HEK cells, FAbetaB substrate | actives 0.41% (n = 320,000) | inhibition, % at 5.59 µM | FAbetaB cleavage | AID 434962, 2010;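 active means percent inhibition above the average of all tested compounds plus 3 SD, set per screening campaign, cut at about 16% in these data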;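 further: IDE supplied by intact live HEK cells; FP after avidin binding of uncleaved biotin substrate so inhibition keeps polarization high; 0% = DMSO wells and 100% = 60 µM reference IDE inhibitor Ii1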
CHT PAM: CHT positive allosteric modulators, primary screen, cell-based, membrane potential dye, choline EC20; High affinity choline transporter 1 (Homo sapiens), Q9GZV3; CHT-expressing cells; stronger effect = higher value; LV-AA mutant CHT in HEK293 cells; B-score at 10 µM; actives 0.49% (n = 310,000); AID 488977, 2010;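 active means initial fluorescence not abnormally high and integrated response B-score, plate-corrected, over 3 SD above library mean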
TMEM16A act: TMEM16A chloride channel activators or potentiators, primary screen, cell-based, HTS | HEK293 TMEM16A/YFP-H148Q/I152L, iodide quench fluorescence; stronger effect = lower value | B-score at 10 µM | actives 0.3% (n = 340,000);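 active means fluorescence-ratio B-score plate-corrected deviation score at least 3 library SD below zero, with starting fluorescence score within 5 deviations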;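 further: channel opened by trigger with iodide after compound preincubation; score built on the fluorescence ratio of max minus min over baseline; more negative score means more quench and so TMEM16A activation or potentiation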
TMEM16A inh: TMEM16A chloride channel inhibitors, primary screen, cell-based, HTS | Anoctamin-1 (Mus musculus), Q8BHY3 | HEK293 TMEM16A/YFP iodide influx fluorescence, ionomycin | normalized B-score (activity score, 25-100; higher = stronger inhibition) at 10 µM | actives 1.2% (n = 310,000) | AID 588511, 2011;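 active means ratio plate-corrected score three or more library SD toward inhibition, starting fluorescence score within five deviations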;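 further: score derived from kinetic fluorescence span divided by baseline fluorescence per well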
CHT block: inhibitors of human choline transporter CHT | High affinity choline transporter 1 (Homo sapiens), Q9GZV3 | CHT-expressing cells, membrane potential dye, choline response; stronger effect = lower value | B-score at 10 µM | actives 0.86% (n = 310,000) | AID 488975, 2010;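 active means B-score over 3 SD under the library average, and starting fluorescence ratio not unusually high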;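 further: choline stimulus applied at its EC90 after an EC20 pre-addition; B-score computed on integrated fluorescence ratio after choline addition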
CHT block conf: CHT inhibitors, confirmation, cell-based, membrane potential dye, duplicate | shares compounds with CHT block | CHT-expressing cells, choline membrane potential dye; LV-to-AA substituted CHT, HEK293 cells | CHT activity remaining % of control (stronger effect = lower value), % at 10 µM | actives 70% (n = 2,400) | AID 493221, 2011;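 active means choline transporter activity left, mean of duplicates at 10 µM, below buffer-only control mean minus 3 SD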;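 further: depolarization triggered by choline at its EC90 following an EC20 pre-addition; 0% = hemicholinium-3 full block and 100% = buffer-only control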
HEK293 CHT ctr: membrane potential effects in parental HEK293, counter-screen for CHT inhibitor project, cell-based, membrane potential dye. shares compounds with CHT block. choline response; active = decrease or increase beyond buffer ±3SD. membrane potential ratio readout (active if shifted either direction beyond buffer ±3SD; no single direction) at 10 µM. actives 4% (n = 2,400);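 further: parental cells lack the transporter so any hit is non-specific; ratio is peak minus trough fluorescence over baseline after EC90 choline challenge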
* = called active by the depositor; i = inactive; / = no result given. Compounds with a hit are over-represented: about 2.7% of the library has one in this group of screens.

SMILES	IDE cell activ	IDE cell inh	CHT PAM	TMEM16A act	TMEM16A inh	CHT block	CHT block conf	HEK293 CHT ctr
Cc1sc2ncnc(NCc3ccco3)c2c1C	0	8	i	i	i	-5.4*	65%*	i
COc1cc(/C=C2/S/C(=N/S(=O)(=O)Cc3ccccc3)NC2=O)c([N+](=O)[O-])cc1OC	1	-1	i	i	i	-6.3*	37%*	i
Cc1cc(C)c(NC(=O)Cn2nnc(C(=O)Nc3ccc(F)cc3F)c2N)c(C)c1	1	3	i	i	i	i	/	/
Cc1ccc(Nc2nnc(C3C(=O)N(C)C4(C)CC3c3cc(Br)ccc3O4)s2)cc1 (configuration not stated)	-2	1	i	i	i	-5.5*	i	i
Cc1ccc(Cn2c(=N)n(CC(O)COc3ccccc3)c3ccccc32)cc1 (configuration not stated)	6	-7	i	i	i	-8.2*	38%*	i
COc1ccc(NC(=O)CSc2ccc(-c3cccnc3)nn2)cc1	4	3	i	i	i	i	/	/
COC(=O)C1=C(c2ccc(OC)cc2)OC(=O)C1(C)C	5	-4	i	i	i	i	/	/
COc1cccc(CNc2ccc(N3CCCCC3)cc2)c1OC	-3	6	i	i	i	-15*	12%*	i
COC(=O)c1scc(S(=O)(=O)C(C)C)c1N/N=C(\C#N)C(=O)c1ccc(Cl)cc1	3	1	i	i	i	i	/	/
Cc1ccc(C(=O)/C=C/N(C)C)o1	7	6	i	i	i	i	/	/
CCOC(=O)C1CCCN(C(=O)c2csc(-c3ccc4c(c3)CCO4)n2)C1 (configuration not stated)	4	0	i	i	i	-7.2*	57%*	i
CCc1c(C)nc(SCC(=O)NNC(=O)c2ccco2)[nH]c1=O	3	-1	i	i	i	i	/	/
CCOc1ccc(CCN2C(=S)N([C@@H](CC(C)C)CN3CCCC3CN3C(=S)NC[C@@H]3Cc3ccc(O)cc3)C[C@@H]2CC(C)C)cc1 (some centres not stated)	1	/	/	/	/	/	/	/
Cn1c(C(=O)O)c(C=O)c2ccccc21	3	0	i	i	i	-6.7*	i	i
O=S(=O)(c1ccccc1F)N1CCC(c2nc3ccccc3[nH]2)CC1	6	-1	i	i	i	i	/	/
CSc1ccc(CCNC(=O)CCc2nnc3ccc(N4CCCC4)nn23)cc1	7	-2	i	i	i	-5.3*	i	i
CCCn1c(=N)n(CC(O)COc2cccc(C)c2)c2ccccc21 (configuration not stated)	0	5	i	i	i	-5.3*	i	i
CCCCCn1c(N)c(-c2nc3ccccc3s2)c2c([N+](=O)[O-])nn(C)c(=O)c21	1	-1	i	i	i	-6.3*	i	i
CC(C)CNS(=O)(=O)c1ccc(CCC(=O)N2CCN(Cc3ccc4c(c3)OCO4)CC2)cc1	2	6	i	i	100*	-5.6*	62%*	i
Cc1c(NC(=O)CSc2nnc(C(C)Oc3ccc(Cl)cc3)n2-c2ccccc2)c(=O)n(-c2ccccc2)n1C (configuration not stated)	4	0	i	i	i	-10*	22%*	i
Cc1cc([N+](=O)[O-])nn1CC(=O)N(C)C1CCCCC1	5	6	i	i	i	i	/	/
Cc1ccc(CNC(=O)CCC(=O)Nc2nnc(C(C)C)s2)cc1	6	-5	i	i	i	i	/	/
CC(C)c1nc(C(=O)N2CCCC(N3CCN(c4cccc(Cl)c4)CC3)C2)cs1 (configuration not stated)	0	1	i	i	i	-12*	2.6%*	i
CCCCC1(C)NC(=O)N(CC(=O)Nc2cc(S(=O)(=O)N3CCOCC3)ccc2Cl)C1=O (configuration not stated)	0	-3	/	i	/	/	/	/
Cc1nc(NC(=O)c2ccccc2)sc1Cc1ccc2c(c1)OCO2	7	2	i	i	i	i	/	/
SMILES	IDE cell activ	IDE cell inh	CHT PAM	TMEM16A act	TMEM16A inh	CHT block	CHT block conf	HEK293 CHT ctr
COc1cc(O)c(CC=C(C)C)c(O)c1C(=O)CCc1ccc(O)cc1	4	5	i	i	i	i	/	/
Cc1ccc(-c2noc(CNc3ccccc3)n2)cc1	0	12	i	i	i	-5.8*	44%*	i
O=C(COC(=O)Cn1cnc2ccccc21)Nc1ccc(OC(F)F)cc1	3	-1	/	i	/	/	/	/
CN(C)CCCn1c(=O)n(C2CCCCC2)c(=O)c2c3c(sc21)CCCCC3	3	5	i	i	i	-8*	36%*	i
CC(=O)N1c2ccc(S(=O)(=O)NCC3CCC(C(=O)NC4CCCCC4C)CC3)cc2CC1C (configuration not stated)	4	1	i	i	i	i	/	/
CCOC(=O)c1sc(=N)n(-c2ccc(OC)cc2)c1C	4	3	i	i	i	i	/	/
Cc1sc2nc(SCCN(C)C)n(-c3ccccc3)c(=O)c2c1-c1ccc(F)cc1	3	2	i	i	i	-5.9*	26%*	i
CCC(C)N1C(=O)N(c2cccc(Cl)c2)C(C)(O)CC1(C)C (configuration not stated)	5	0	i	i	i	i	/	/
CCCCNC(=O)c1ccc2c(OCC)n(CCCC)nc2c1	0	9	i	i	i	-7.1*	57%*	i
CCc1nnc(SCC(=O)Nc2ccc(NC(C)=O)cc2)n1-n1cccc1	2	7	i	i	i	i	/	/
Cc1ccc(CNC(=O)CSc2nc3ccccc3c(=O)n2CC2CCCO2)cc1 (configuration not stated)	-1	0	/	i	/	/	/	/
